These results are taken from PubChem BioAssay (Tox21).

Inconclusive results are not listed. Values without a mark were called inactive. Activity calls are given as the source filed them. Unless noted, calls come from the whole dose curve.
% is set by controls: 0 for no effect and ±100 for the full control effect.

In one assay the target is Vitamin D3 receptor (Homo sapiens) (UniProt P11473). Nature of the assay: qHTS assay to identify small molecule agonists of the vitamin D receptor (VDR) signaling pathway (AID 743222). To be noted: HEK293T VDR-UAS-bla, beta-lactamase FRET ratio, 16 h; series mostly up to 63.5 µM. The method, boiled down: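 Beta-lactamase reporter readout (LiveBLAzer B/G FRET, 2 h RT) in VDR-bla cells after 16 h compound treatment at 37C, 5% CO2; cells pre-incubated 4 h before pin transfer of DMSO solutions.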
Chain of Vitamin D3 receptor (Homo sapiens) (P11473 whole entry, looked up): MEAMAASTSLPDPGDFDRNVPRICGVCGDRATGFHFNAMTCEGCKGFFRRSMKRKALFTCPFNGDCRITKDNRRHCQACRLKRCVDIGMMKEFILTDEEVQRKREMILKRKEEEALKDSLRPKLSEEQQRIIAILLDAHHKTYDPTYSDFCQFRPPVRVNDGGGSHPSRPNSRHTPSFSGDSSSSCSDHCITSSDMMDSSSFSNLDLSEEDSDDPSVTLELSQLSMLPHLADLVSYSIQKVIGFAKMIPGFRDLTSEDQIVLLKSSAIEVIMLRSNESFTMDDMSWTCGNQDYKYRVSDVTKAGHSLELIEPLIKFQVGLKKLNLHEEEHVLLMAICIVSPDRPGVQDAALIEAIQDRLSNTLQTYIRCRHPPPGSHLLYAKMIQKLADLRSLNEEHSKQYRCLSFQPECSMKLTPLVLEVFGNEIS
Background: In qHTS, concentration-response curves come from the screen itself.
With `C[C@H](N)C(=O)N[C@@H](C)C(=O)NC1[C@H]2CN(c3nc4c(cc3F)c(=O)c(C(=O)O)cn4-c3ccc(F)cc3F)C[C@@H]12` (some centres not stated), the result was inactive.

Take `CCc1ccc2c(c1)C(=O)c1ccccc1C2=O`: the result was inactive. Same read-out and setting: for `C[C@H](CN1CCCC1)C(=O)c1ccc(C(F)(F)F)cc1` the value was “inactive”.

In the case of `CC1=CC(=C(c2ccc(N)cc2)c2ccc(N)cc2)C=CC1=N`, the activation was -2.54% [at 6.01 µM]. On to `NCCOCCOCCN`, for which the result was inactive. The same measure, in the same setting: then `C=C[Si](OCC)(OCC)OCC`, with “inactive”. For the molecule `O=C(O)c1ccccc1[N+](=O)[O-]`, the outcome was inactive.

For `O=C(O)c1cccnc1Nc1cccc(C(F)(F)F)c1`, the result was inactive. Consider `O=C(O)c1cccc(C(=O)O)c1C(=O)O`, for which the result was inactive. Take `SCCOCCOCCS`: the outcome was inactive. `Clc1nc2ccccc2nc1Cl`: the result was inactive. For the molecule `O=C(O)c1cc(C(=O)O)c(C(=O)O)cc1C(=O)O`, the result was inactive. The same measure, in the same setting: then `c1ccc(CN(Cc2ccccc2)Cc2ccccc2)cc1`, with “inactive”; and `C=C[Si]1(C)O[Si](C)(C=C)O[Si](C)(C=C)O[Si](C)(C=C)O1` (configuration not stated), with “inactive”.

On to `CC(O)C(C)O` (configuration not stated), for which the result was inactive. With `O=C1CCCN1CCO`, the outcome was inactive.

On to `S=c1[nH][nH]c(=S)s1`, for which the outcome was inactive. For `Cc1c(N=C=O)cccc1N=C=O`, the result was inactive. Turning to `CCCN(C1CCN(C(=O)C2CCNCC2)CC1)[C@@H]1CCc2ccc(OC)cc2C1`, the outcome was inactive. `CCCCCCC/C=C/C=O`: the outcome was inactive. With `CC(=O)Nc1ccn(C2COC(COC(=O)c3ccccc3)O2)c(=O)n1` (configuration not stated), the outcome was inactive. For the molecule `O=c1c2ccccc2oc2ccccc12`, the result was inactive. In the case of `COc1ccc(/C=C/c2cc(OC)cc(=O)o2)cc1`, the result was inactive. As to `O=C(N[C@@H](Cc1ccccc1)[C@@H](O)C(=O)N1C[C@@H](O)[C@@H](O)C1)c1cc2cc(Cl)ccc2[nH]1`, the result was inactive. In the case of `CO[C@@H]1[C@@H](O[C@@H]2O[C@H](C)[C@@H](O[C@H]3C[C@@](C)(O)[C@@H](O)[C@H](C)O3)[C@H](N(C)C)[C@H]2O)[C@@H](CC=O)C[C@@H](C)[C@@H](O[C@@H]2CC[C@H](N(C)C)[C@@H](C)O2)/C=C/C=C/C[C@@H](C)OC(=O)C[C@H]1OC(C)=O`, the outcome was inactive. Still for that read-out and setting: then `O=Cc1ccc(Cl)c([N+](=O)[O-])c1`, with “inactive”.

Another assay has the same target. Nature of the assay: qHTS assay to identify small molecule antagonists of the vitamin D receptor (VDR) signaling pathway (AID 743223; active = well fitted inhibition curve with a large enough effect in the signal ratio in the repeat runs, not every such curve was filed as active; the % refers to the signal ratio). To be noted: VDR-UAS-bla HEK293T, beta-lactamase FRET ratio, 16 h; series mostly up to 61 µM. The method, boiled down: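 After VDR-bla cells are plated and left 4 h at 37C, DMSO-dissolved compounds and 3 nM (final) calcitriol agonist are added. Incubation continues 16 h at 37C; FRET beta-lactamase substrate then develops 2 h at room temperature.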
On to `C[C@H](N)C(=O)N[C@@H](C)C(=O)NC1[C@H]2CN(c3nc4c(cc3F)c(=O)c(C(=O)O)cn4-c3ccc(F)cc3F)C[C@@H]12` (some centres not stated), for which the result was inactive. In the case of `C=C[Si](OCC)(OCC)OCC`, the result was inactive. `O=C(O)c1ccccc1[N+](=O)[O-]`: the outcome was inactive. With `Clc1nc2ccccc2nc1Cl`, the outcome was inactive. Turning to `O=C(O)c1cc(C(=O)O)c(C(=O)O)cc1C(=O)O`, the outcome was inactive. In the case of `Oc1ccc(CCNCCCCCCNCCc2ccccc2)cc1O`, the outcome was inactive. For `c1ccc(CN(Cc2ccccc2)Cc2ccccc2)cc1`, the outcome was inactive.

For `CCN(CCCCOC(=O)c1ccc(OC)c(OC)c1)C(C)Cc1ccc(OC)cc1` (configuration not stated), the result was inactive. With `C=C[Si]1(C)O[Si](C)(C=C)O[Si](C)(C=C)O[Si](C)(C=C)O1` (configuration not stated), the outcome was inactive. As to `CC(O)C(C)O` (configuration not stated), the result was inactive. On to `Cc1c(N=C=O)cccc1N=C=O`, for which the outcome was inactive.

Take `CCCN(C1CCN(C(=O)C2CCNCC2)CC1)[C@@H]1CCc2ccc(OC)cc2C1`: the outcome was inactive.

Consider `CCCCCCC/C=C/C=O`, for which the result was inactive. Regarding `C[C@]12CCC(=O)C=C1[C@@H]1C[C@@H]1[C@H]1[C@@H]3[C@@H]4C[C@@H]4[C@@]4(CCC(=O)O4)[C@@]3(C)CC[C@@H]12`, the outcome was inactive. Consider `COc1ccc(/C=C/c2cc(OC)cc(=O)o2)cc1`, for which the result was inactive. With `O=C(N[C@@H](Cc1ccccc1)[C@@H](O)C(=O)N1C[C@@H](O)[C@@H](O)C1)c1cc2cc(Cl)ccc2[nH]1`, the result was inactive.
